Drawing on PubChem BioAssay (NCI), this text covers growth for five compounds.

Compounds without any hit were thinned out: in the full panel of roughly 83,000, 20% have a hit.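 In brief: 96-well plates, 48 h treatment, single concentration, percent growth endpoint.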 Unmarked numbers belong to inactive results. The source made the active and inactive calls. Rule for the calls: active = growth percent below 10; inactive = the rest.

Common to all, as to experiment: NCI-60 one-dose screen, 48 h (100 = growth as untreated, 0 = no growth, -100 = all killed)
One test relates to NCI-H226 lung. To be noted: 10 µM.
A further test concerns NCI-H322M lung. The conditions noted are these: 10 µM.
Another test has as its system HOP-62 NSCLC. To be noted: 10 µM.
A further test has as its system NCI-H460 lung. To be noted: 10 µM.
The test system of a further test is A549/ATCC NSCLC. The conditions noted are these: 10 µM.
The subject of another test is COLO 205 colon. The conditions noted are these: 10 µM.
The next test concerns DU-145 prostate. To be noted: 10 µM.
The next test has as its system SF-268 CNS. The conditions noted are these: 10 µM.
Another test deals with SF-295 CNS. The conditions noted are these: 10 µM.
The subject of another test is SF-539 CNS. To be noted: 10 µM.
The next test deals with HCT-15 colon. To be noted: 10 µM.
A further test concerns HT29 colon. The conditions noted are these: 10 µM.
A further test relates to SNB-75 CNS. The conditions noted are these: 10 µM.
The subject of another test is SNB-19 CNS. To be noted: 10 µM.
The next test has as its system U251 CNS. To be noted: 10 µM.
The next test relates to PC-3 prostate. The conditions noted are these: 10 µM.
The test system of the next test is EKVX NSCLC. To be noted: 10 µM.
A further test concerns UO-31 renal. To be noted: 10 µM.
In a further test the test system is ACHN renal. To be noted: 10 µM.
Another test deals with HL-60(TB) leukemia. The conditions noted are these: 10 µM unless noted.

Take `CC(=O)O[C@@H]1C[C@H]2O[C@@H]3C=C(C)CC[C@]3(C)[C@]1(C)[C@]21CO1`: the growth with NCI-H226 lung is 22.3%; with NCI-H322M lung, 18.8%; with HOP-62 NSCLC, 6.11% (active); with NCI-H460 lung, 6.94% (active); with A549/ATCC NSCLC, 12.8%; in the test with COLO 205 colon, -61.3% (active). In addition, the growth was 16.8% in the test on DU-145 prostate; 15.3% in the test with SF-268 CNS; 34.1% with SF-295 CNS; -23.1% (active) in the test with SF-539 CNS; 3.87% (active) in the test with HCT-15 colon; 8.97% (active) in the test with HT29 colon. Further, the growth with SNB-75 CNS was 29.4%; in the test with SNB-19 CNS it was 3.18% (active); in the test on U251 CNS it was 5.85% (active); with PC-3 prostate, 24.8%; with EKVX NSCLC, 26%; in the test on UO-31 renal it was 53.3%. For the same compound, the growth with ACHN renal was 23%; in the test on HL-60(TB) leukemia, -33.9% (active).

As for `CN1C(=O)[C@]23SSC1(C)C(=O)N2[C@H]1Nc2ccccc2C1([C@@]12c4ccccc4N[C@@H]1N1C(=O)C4(C)SS[C@]1(C(=O)N4C)[C@H]2O)[C@@H]3O` (stereo not given in full), the growth was -96.6% (active) in the test on NCI-H226 lung; -74.2% (active) in the test with NCI-H322M lung; -91% (active) in the test on HOP-62 NSCLC; -87.4% (active) in the test with NCI-H460 lung; -86.9% (active) in the test on A549/ATCC NSCLC; -88.9% (active) in the test on COLO 205 colon. Further, the growth was -94.1% (active) in the test on DU-145 prostate; -86.5% (active) in the test on SF-268 CNS; -80.2% (active) in the test on SF-295 CNS; -91.3% (active) in the test with SF-539 CNS; -45.4% (active) with HCT-15 colon; -66.7% (active) in the test with HT29 colon. For the same compound, the growth in the test on SNB-75 CNS is -85.8% (active); in the test on SNB-19 CNS, -99.4% (active); in the test on U251 CNS, -97.5% (active); in the test with PC-3 prostate, -79.9% (active); in the test with EKVX NSCLC, -97.4% (active); with UO-31 renal, -100% (active). The growth was -98.8% (active) with ACHN renal and -19.4% (active) in the test on HL-60(TB) leukemia.

As for `CC1=C[C@H]2O[C@@H]3C[C@H]4OC(=O)/C=C\C=C\[C@H]([C@@H](C)O)OCC/C(C)=C/C(=O)OC[C@@]2(CC1)[C@]4(C)[C@]31CO1`, the growth is -50.5% (active) in the test with NCI-H226 lung; -19% (active) in the test on NCI-H322M lung; -42.9% (active) with HOP-62 NSCLC; -7.38% (active) in the test on NCI-H460 lung; -25.6% (active) in the test with A549/ATCC NSCLC; -62.3% (active) in the test on COLO 205 colon. Moreover, the growth was -17.5% (active) in the test on DU-145 prostate; -1.73% (active) in the test on SF-268 CNS; -37.5% (active) in the test with SF-295 CNS; -39.2% (active) in the test on SF-539 CNS; -18.6% (active) in the test with HCT-15 colon; -27.7% (active) in the test with HT29 colon. For the same compound, the growth in the test on SNB-75 CNS was -50.1% (active); in the test with SNB-19 CNS, -6.9% (active); in the test with U251 CNS, -17.3% (active); in the test with PC-3 prostate, -23.9% (active); in the test on EKVX NSCLC it was -25.1% (active); in the test on UO-31 renal, -29.4% (active). The figures for the growth in the test with ACHN renal and in the test on HL-60(TB) leukemia were -16.1% (active) and -44.9% (active), respectively.

Consider `CN(CCF)/N=N/c1nc[nH]c1C(N)=O`, for which the growth in the test with NCI-H226 lung was 47.6%; in the test with NCI-H322M lung it was 60%; in the test with HOP-62 NSCLC, 26.5%; in the test with NCI-H460 lung it was 38.6%; with A549/ATCC NSCLC, 98.8%; with COLO 205 colon it was 39.1%. Moreover, the growth in the test with DU-145 prostate was 24.6%; in the test with SF-268 CNS it was 36.8%; in the test on SF-295 CNS, 19.9%; with SF-539 CNS, 38.5%; with HCT-15 colon it was 57.6%; with HT29 colon, 42%. Also, the growth was 31.4% in the test on SNB-75 CNS; 98.8% in the test on SNB-19 CNS; 90.9% in the test with U251 CNS; 55.1% with PC-3 prostate; 75.9% in the test with EKVX NSCLC; 21.1% in the test with UO-31 renal. The growth in the test on ACHN renal was 36.6%; in the test with HL-60(TB) leukemia, 21.6%.

Turning to `COC(=O)[C@H]1[C@@H](O)[C@@]2(O)c3c(OC)cc(OC)cc3O[C@@]2(c2ccc(OC)cc2)[C@@H]1c1ccccc1`, the growth with NCI-H226 lung was 3.03% (active); in the test with NCI-H322M lung it was -19% (active); in the test with HOP-62 NSCLC, -11.6% (active); in the test on NCI-H460 lung it was 2.19% (active); in the test with A549/ATCC NSCLC it was -14.9% (active); in the test with COLO 205 colon, -71% (active). The growth with DU-145 prostate is -9.42% (active); in the test with SF-268 CNS, 0.0752% (active); in the test with SF-295 CNS it was -14.4% (active); in the test on SF-539 CNS, -25.6% (active); in the test on HCT-15 colon, -3.06% (active); in the test with HT29 colon, -34.3% (active). Besides, the growth in the test with SNB-75 CNS was -6.18% (active); in the test with SNB-19 CNS, -4.86% (active); with U251 CNS it was -5.73% (active); in the test on PC-3 prostate, -7.51% (active); in the test on EKVX NSCLC, -5.16% (active); in the test with UO-31 renal it was -20.5% (active). Besides, the growth was -23% (active) in the test on ACHN renal and -21.8% (active) with HL-60(TB) leukemia.
